Assay results reported in paper PMC3218832.

Key:
Experiment in all cases: protein binding microarray; high values mean tight binding
Conditions in all cases: dsDNA, one strand shown
RELARELA (p65 homodimer) = RELARELA (p65 homodimer) (Homo sapiens, UniProt Q04206 1-307)
p50p50 homodimer = p50p50 homodimer (Homo sapiens, UniProt P19838 7-356)
p52p52 homodimer = biological target: T1, p52p52 homodimer (Homo sapiens, UniProt Q00653 4-332)
T1 sequence: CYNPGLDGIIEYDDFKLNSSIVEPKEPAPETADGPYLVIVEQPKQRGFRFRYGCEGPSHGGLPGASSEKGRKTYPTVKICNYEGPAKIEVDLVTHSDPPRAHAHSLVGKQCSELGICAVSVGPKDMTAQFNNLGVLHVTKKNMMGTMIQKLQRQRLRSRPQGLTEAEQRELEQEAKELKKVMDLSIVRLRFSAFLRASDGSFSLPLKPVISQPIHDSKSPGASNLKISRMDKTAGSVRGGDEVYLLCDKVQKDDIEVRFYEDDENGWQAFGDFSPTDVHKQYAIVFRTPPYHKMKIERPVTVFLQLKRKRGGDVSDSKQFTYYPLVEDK

[1] = biological target: RELA (p65) subunit of heterodimer;p50 subunit (Homo sapiens;Homo sapiens, UniProt Q04206;P19838 1-307;7-356)
Chain of RELA (p65) subunit of heterodimer;p50 subunit (Q04206 1-307, chain 1 of 2): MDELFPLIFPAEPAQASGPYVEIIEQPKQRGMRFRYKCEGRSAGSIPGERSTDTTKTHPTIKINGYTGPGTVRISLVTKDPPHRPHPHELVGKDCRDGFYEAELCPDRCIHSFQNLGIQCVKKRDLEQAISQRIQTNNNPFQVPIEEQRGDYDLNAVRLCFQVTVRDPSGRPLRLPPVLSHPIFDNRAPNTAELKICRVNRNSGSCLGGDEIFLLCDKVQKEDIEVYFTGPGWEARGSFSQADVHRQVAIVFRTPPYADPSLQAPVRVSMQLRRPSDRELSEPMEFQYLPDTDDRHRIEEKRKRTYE
Chain of RELA (p65) subunit of heterodimer;p50 subunit (P19838 7-356, chain 2 of 2): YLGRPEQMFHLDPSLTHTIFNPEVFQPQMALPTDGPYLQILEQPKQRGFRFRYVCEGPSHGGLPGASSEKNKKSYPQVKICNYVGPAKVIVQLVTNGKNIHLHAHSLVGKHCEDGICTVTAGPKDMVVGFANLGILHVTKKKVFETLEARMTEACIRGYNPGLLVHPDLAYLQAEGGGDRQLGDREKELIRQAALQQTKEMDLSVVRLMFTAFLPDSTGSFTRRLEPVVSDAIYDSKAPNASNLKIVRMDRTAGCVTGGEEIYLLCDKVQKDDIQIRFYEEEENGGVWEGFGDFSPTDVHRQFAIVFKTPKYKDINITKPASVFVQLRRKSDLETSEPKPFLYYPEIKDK

[2] = biological target: RELA (p65) subunit of heterodimer;p52 subunit (Homo sapiens;Homo sapiens, UniProt Q04206;Q00653 1-307;4-332)
RELB subunit;p50 subunit = RELB subunit;p50 subunit (Homo sapiens;Homo sapiens, UniProt Q01201;P19838 120-401;7-356)
RELB subunit;p52 subunit = biological target: T2, RELB subunit;p52 subunit (Homo sapiens;Homo sapiens, UniProt Q01201;Q00653 120-401;4-332)
T2 sequence 1: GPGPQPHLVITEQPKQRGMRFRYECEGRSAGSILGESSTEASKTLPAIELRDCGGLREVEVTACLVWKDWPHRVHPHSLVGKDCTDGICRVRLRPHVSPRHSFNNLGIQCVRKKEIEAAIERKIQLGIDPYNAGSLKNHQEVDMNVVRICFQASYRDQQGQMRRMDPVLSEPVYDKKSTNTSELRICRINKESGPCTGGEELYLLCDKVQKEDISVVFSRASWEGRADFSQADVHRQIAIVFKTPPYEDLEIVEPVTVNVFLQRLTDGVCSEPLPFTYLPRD
T2 sequence 2: T1 sequence

[3] = biological target: C-Rel subunit;p50 subunit (Homo sapiens;Homo sapiens, UniProt Q04864;P19838 1-285;7-356)
[4] = biological target: T3, C-Rel subunit;p52 subunit (Homo sapiens;Homo sapiens, UniProt Q04864;Q00653 1-285;4-332)
T3 sequence 1: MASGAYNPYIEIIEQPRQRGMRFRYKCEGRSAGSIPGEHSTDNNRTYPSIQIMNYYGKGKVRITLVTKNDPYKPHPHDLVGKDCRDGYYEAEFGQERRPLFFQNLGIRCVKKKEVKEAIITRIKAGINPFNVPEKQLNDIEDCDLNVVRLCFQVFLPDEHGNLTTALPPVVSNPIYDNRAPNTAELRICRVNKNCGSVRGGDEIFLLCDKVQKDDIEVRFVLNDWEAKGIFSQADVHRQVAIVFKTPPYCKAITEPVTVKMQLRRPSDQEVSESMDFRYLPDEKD
T3 sequence 2: T1 sequence

Chain of RELARELA (p65 homodimer) (Q04206 1-307): as the sequence (Q04206 1-307, chain 1 of 2) above
Chain of p50p50 homodimer (P19838 7-356): as the sequence (P19838 7-356, chain 2 of 2) above

Sequence | binding signal (RELARELA (p65 homodimer)) | binding signal (p50p50 homodimer) | binding signal (p52p52 homodimer) | binding signal [1] | binding signal [2] | binding signal (RELB subunit;p50 subunit) | binding signal (RELB subunit;p52 subunit) | binding signal [3] | binding signal [4]
GGAGTAATCCC | 0.396 z-score | -0.279 z-score | 0.000216 z-score | -0.0898 z-score | -0.103 z-score | -0.277 z-score | -0.368 z-score | 0.0858 z-score | 0.0188 z-score
CAATGTGTCCT | 0.249 z-score | -1.04 z-score | -0.284 z-score | -0.926 z-score | -0.828 z-score | -0.731 z-score | -0.475 z-score | -0.887 z-score | -0.764 z-score
GAAAACGTCCT | -0.176 z-score | -1.26 z-score | -0.536 z-score | -0.838 z-score | -0.654 z-score | -0.872 z-score | -0.687 z-score | -0.823 z-score | -0.648 z-score
AAATTTCCCCC | 2.97 z-score | 1.66 z-score | 2.84 z-score | 2.63 z-score | 2.41 z-score | 2.88 z-score | 2.69 z-score | 2.02 z-score | 2.57 z-score
GAAAATCTCCC | 1.06 z-score | 0.914 z-score | 0.592 z-score | 0.875 z-score | 0.8 z-score | 1.08 z-score | 0.63 z-score | 0.573 z-score | 0.538 z-score
GGGTTCCTCCT | -0.196 z-score | -1.42 z-score | -0.584 z-score | -0.636 z-score | -0.6 z-score | -0.937 z-score | -0.638 z-score | -0.934 z-score | -0.467 z-score
CGAGGCATCCC | -0.716 z-score | -1.34 z-score | -0.635 z-score | -1.05 z-score | -0.831 z-score | -0.973 z-score | -0.906 z-score | -1.02 z-score | -0.807 z-score
